# From PMC8384837, “Expanding the binding specificity for RNA recognition by a PUF domain”
# What was measured:
# Assay in all cases: yeast three-hybrid, YBZ-1, SC-Leu-His + 0.5 mM 3-AT, 4 days
# Details in all cases: tags: N-Gal4 AD-HA kept; label: inside an RPR1-promoter hybrid RNA with tandem MS2 sites; ssRNA
# PUM1 PUF domain R2-VYL = PUM1 PUF domain R2-VYL (Homo sapiens, UniProt Q14671 828-1176, N899V;Q903L)
# Procedure, shortened: (§1)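 Each repeat of the Pumilio-1 PUF domain was randomized at its three base-contacting residues, and these libraries were co-expressed from a centromeric plasmid with matching RNA elements in strain YBZ-1. After four days on SC-Leu (input) or SC-Leu-His + 0.5 mM 3-AT (selection), the repeat regions were PCR-amplified and Illumina-sequenced. The interaction score compares variant frequency between input and selection as a log change, computed in log2 with a pseudocount of 1 for absent variants.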
# PUM1 PUF domain R4-ARS = PUM1 PUF domain R4-ARS (Homo sapiens, UniProt Q14671 828-1176, N971A;H972R;Q975S)
# PUM1 PUF domain R4-ARS, sequence (Q14671 828-1176 N971A/H972R/Q975S): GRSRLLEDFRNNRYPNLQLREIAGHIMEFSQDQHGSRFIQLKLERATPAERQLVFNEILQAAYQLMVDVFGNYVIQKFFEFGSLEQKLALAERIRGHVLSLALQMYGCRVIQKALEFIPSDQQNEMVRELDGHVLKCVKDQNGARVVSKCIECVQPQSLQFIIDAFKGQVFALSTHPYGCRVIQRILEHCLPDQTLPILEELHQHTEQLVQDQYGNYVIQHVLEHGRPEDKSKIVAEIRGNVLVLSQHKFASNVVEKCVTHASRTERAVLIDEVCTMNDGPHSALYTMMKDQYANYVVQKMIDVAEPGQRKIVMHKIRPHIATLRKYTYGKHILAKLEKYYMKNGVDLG
# Procedure, shortened: as §1
# PUM1 PUF domain R4-CPG = PUM1 PUF domain R4-CPG (Homo sapiens, UniProt Q14671 828-1176, N971C;H972P;Q975G)
# PUM1 PUF domain R4-CPG, sequence (Q14671 828-1176 N971C/H972P/Q975G): as the sequence (Q14671 828-1176 N971A/H972R/Q975S) above, with A144C, R145P, S148G counted along it
# Procedure, shortened: as §1
# PUM1 PUF domain R7-RGL = PUM1 PUF domain R7-RGL (Homo sapiens, UniProt Q14671 828-1176, S1079R;N1080G;E1083L)
# PUM1 PUF domain R7-RGL, sequence (Q14671 828-1176 S1079R/N1080G/E1083L): as the sequence (Q14671 828-1176 N971A/H972R/Q975S) above, with A144N, R145H, S148Q, S252R, N253G, E256L counted along it
# Procedure, shortened: as §1
# PUM1 PUF domain R3-TCD = PUM1 PUF domain R3-TCD (Homo sapiens, UniProt Q14671 828-1176, C935T;R936C;Q939D)
# PUM1 PUF domain R3-TCD, sequence (Q14671 828-1176 C935T/R936C/Q939D): as the sequence (Q14671 828-1176 N971A/H972R/Q975S) above, with C108T, R109C, Q112D, A144N, R145H, S148Q counted along it
# Procedure, shortened: as §1
# PUM1 PUF domain R8-PWY = PUM1 PUF domain R8-PWY (Homo sapiens, UniProt Q14671 828-1176, N1122P;Y1123W;Q1126Y)
# PUM1 PUF domain R8-PWY, sequence (Q14671 828-1176 N1122P/Y1123W/Q1126Y): as the sequence (Q14671 828-1176 N971A/H972R/Q975S) above, with A144N, R145H, S148Q, N295P, Y296W, Q299Y counted along it
# Procedure, shortened: as §1
# PUM1 PUF domain R8-YYR = PUM1 PUF domain R8-YYR (Homo sapiens, UniProt Q14671 828-1176, N1122Y;Q1126R)
# PUM1 PUF domain R8-YYR, sequence (Q14671 828-1176 N1122Y/Q1126R): as the sequence (Q14671 828-1176 N971A/H972R/Q975S) above, with A144N, R145H, S148Q, N295Y, Q299R counted along it
# Procedure, shortened: as §1
# PUM1 PUF domain R8-SYN = PUM1 PUF domain R8-SYN (Homo sapiens, UniProt Q14671 828-1176, N1122S;Q1126N)
# PUM1 PUF domain R8-SYN, sequence (Q14671 828-1176 N1122S/Q1126N): as the sequence (Q14671 828-1176 N971A/H972R/Q975S) above, with A144N, R145H, S148Q, N295S, Q299N counted along it
# Procedure, shortened: as §1
# PUM1 PUF domain R3-SPW = PUM1 PUF domain R3-SPW (Homo sapiens, UniProt Q14671 828-1176, C935S;R936P;Q939W)
# PUM1 PUF domain R3-SPW, sequence (Q14671 828-1176 C935S/R936P/Q939W): as the sequence (Q14671 828-1176 N971A/H972R/Q975S) above, with C108S, R109P, Q112W, A144N, R145H, S148Q counted along it
# Procedure, shortened: as §1
# PUM1 PUF domain R3-SPD = PUM1 PUF domain R3-SPD (Homo sapiens, UniProt Q14671 828-1176, C935S;R936P;Q939D)
# PUM1 PUF domain R3-SPD, sequence (Q14671 828-1176 C935S/R936P/Q939D): as the sequence (Q14671 828-1176 N971A/H972R/Q975S) above, with C108S, R109P, Q112D, A144N, R145H, S148Q counted along it
# Procedure, shortened: as §1
# PUM1 PUF domain R2-VYL, sequence (Q14671 828-1176 N899V/Q903L): as the sequence (Q14671 828-1176 N971A/H972R/Q975S) above, with N72V, Q76L, A144N, R145H, S148Q counted along it
sequence,measurement,setting,value
GGCUAGAACUAGUGGAUCCCCCGGCGCCCGGCGGCUCGAGCCCGGGUAAGUGUAAAAAGUCUGCAUGCCGCCGGGCGCCAUGCCUGCAGGUCGACUCUAGAAAACAUG,binding signal,PUM1 PUF domain R2-VYL,2.41 log2 enrichment (interaction score)
GGCUAGAACUAGUGGAUCCCCCGGCGCCCGGCGGCUCGAGCCCGGGUAAGUGUAUAUAGUCUGCAUGCCGCCGGGCGCCAUGCCUGCAGGUCGACUCUAGAAAACAUG,binding signal,PUM1 PUF domain R4-ARS,2.12 log2 enrichment (interaction score)
same,binding signal,PUM1 PUF domain R4-CPG,3.14 log2 enrichment (interaction score)
GGCUAGAACUAGUGGAUCCCCCGGCGCCCGGCGGCUCGAGCCCGGGUAAGUGUACAUAGUCUGCAUGCCGCCGGGCGCCAUGCCUGCAGGUCGACUCUAGAAAACAUG,binding signal,PUM1 PUF domain R4-ARS,3.28 log2 enrichment (interaction score)
same,binding signal,PUM1 PUF domain R4-CPG,2.44 log2 enrichment (interaction score)
GGCUAGAACUAGUGGAUCCCCCGGCGCCCGGCGGCUCGAGCCCGGGUAAGUUUAAAUAGUCUGCAUGCCGCCGGGCGCCAUGCCUGCAGGUCGACUCUAGAAAACAUG,binding signal,PUM1 PUF domain R7-RGL,3.07 log2 enrichment (interaction score)
GGCUAGAACUAGUGGAUCCCCCGGCGCCCGGCGGCUCGAGCCCGGGUAAGUGUAAGUAGUCUGCAUGCCGCCGGGCGCCAUGCCUGCAGGUCGACUCUAGAAAACAUG,binding signal,PUM1 PUF domain R3-TCD,4.9 log2 enrichment (interaction score)
GGCUAGAACUAGUGGAUCCCCCGGCGCCCGGCGGCUCGAGCCCGGGUAAGCGUAAAUAGUCUGCAUGCCGCCGGGCGCCAUGCCUGCAGGUCGACUCUAGAAAACAUG,binding signal,PUM1 PUF domain R8-PWY,2.57 log2 enrichment (interaction score)
same,binding signal,PUM1 PUF domain R8-YYR,5.94 log2 enrichment (interaction score)
same,binding signal,PUM1 PUF domain R8-SYN,2.66 log2 enrichment (interaction score)
GGCUAGAACUAGUGGAUCCCCCGGCGCCCGGCGGCUCGAGCCCGGGUAAGUCUAAAUAGUCUGCAUGCCGCCGGGCGCCAUGCCUGCAGGUCGACUCUAGAAAACAUG,binding signal,PUM1 PUF domain R7-RGL,1.29 log2 enrichment (interaction score)
GGCUAGAACUAGUGGAUCCCCCGGCGCCCGGCGGCUCGAGCCCGGGUAAGUGUAAAUAGUCUGCAUGCCGCCGGGCGCCAUGCCUGCAGGUCGACUCUAGAAAACAUG,binding signal,PUM1 PUF domain R4-ARS,4.61 log2 enrichment (interaction score)
same,binding signal,PUM1 PUF domain R4-CPG,4.34 log2 enrichment (interaction score)
same,binding signal,PUM1 PUF domain R3-SPW,3.13 log2 enrichment (interaction score)
same,binding signal,PUM1 PUF domain R8-YYR,5.34 log2 enrichment (interaction score)
same,binding signal,PUM1 PUF domain R3-SPD,3.36 log2 enrichment (interaction score)
